Bioassay records as filed in PubChem BioAssay.
Sampled rows, rich in hits. Any-hit rate of the full collection: about 7.4%.
SMN2 splice enh: SMN2 splice variant enhancement. HEK293 SMN2-luciferase splicing reporter, luminescence, 30-36 h. Potency, µM (highest dose often 46.1 µM), inactives show at the highest dose activity change, positive = activation, actives largely listed as activators. hit rate 2.8% among 210,000. AID 1458; also: % of control where 0% means no effect; nearly all actives have a fitted effect of over 55% in size
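qHTS luciferase splicing reporter: luminescence rises when SMN2 exon 7 is included in transfected HEK293 cells. Compound exposure lasted 30-36 h at 37C, with 4.5 mM final sodium butyrate as control, followed by a ONE-Glo read.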
NPC1 promoter act: activators of NPC1 promoter; Potency, µM (doses to about 9.22 µM), for inactives: top-dose activation, actives largely listed as activators; Huh7 NPC1 promoter luciferase reporter, 24 h; hit rate 2.4% among 320,000; also: % of control where 0% means no effect; nearly all actives have a fitted effect of over 60% in size
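Luciferase expression driven by the NPC1 promoter was measured in stably transfected Huh7 cells after a 24 h compound incubation, using a luciferase reagent and a luminescence read.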
Rab9 promoter act: activators of Rab9 promoter. Huh7 Rab9 promoter-luciferase reporter, luminescence, 24 h. Potency, µM (doses to about 9.22 µM), inactives show top-dose activation, negative = inhibition, actives largely listed as activators. hit rate 2.8% among 320,000. AID 485297; also: % of control where 0% means no effect; nearly all actives have a fitted effect of over 60% in size
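Huh7 cells stably carrying a Rab9 promoter-luciferase reporter, 1500 cells per well in OP-MEM I with 10% FBS, treated with compound 24 hours at 37C. Luciferase activity read by luminescence after 10 minutes with Amplite reagent.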
FLuc counter: inhibits or activates purified firefly luciferase, miR-21 counter-screen; purified FLuc, Km substrates, luminescence inhibition; P08659; hit rate 6.9% among 360,000; Potency, µM (highest dose often 57.5 µM), inactives show top-dose activity change, negative = inhibition, actives largely listed as inhibitors;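 also: plate controls were vehicle for no effect and reference inhibitor for full effect; nearly all actives have a fitted effect of over 55% in size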
Target sequence (P08659 whole entry, looked up): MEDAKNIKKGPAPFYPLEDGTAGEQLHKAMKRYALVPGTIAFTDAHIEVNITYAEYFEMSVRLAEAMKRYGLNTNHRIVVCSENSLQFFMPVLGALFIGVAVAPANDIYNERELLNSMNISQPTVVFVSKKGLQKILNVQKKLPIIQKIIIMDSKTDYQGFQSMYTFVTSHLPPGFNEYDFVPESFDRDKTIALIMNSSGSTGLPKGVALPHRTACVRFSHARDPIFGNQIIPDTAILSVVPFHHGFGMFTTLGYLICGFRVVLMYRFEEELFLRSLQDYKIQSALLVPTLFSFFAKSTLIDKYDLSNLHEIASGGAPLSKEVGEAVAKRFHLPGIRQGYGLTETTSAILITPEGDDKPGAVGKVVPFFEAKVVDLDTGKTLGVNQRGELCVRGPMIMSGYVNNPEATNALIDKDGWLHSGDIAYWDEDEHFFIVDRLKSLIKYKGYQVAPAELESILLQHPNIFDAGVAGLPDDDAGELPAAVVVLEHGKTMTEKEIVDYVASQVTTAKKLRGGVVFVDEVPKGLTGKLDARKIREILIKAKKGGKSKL
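Biochemical qHTS of compounds, final roughly 60 µM downward over six points, against 10 nM purified firefly luciferase using Km concentrations of substrates (10 uM D-luciferin, 10 uM ATP) in Tris acetate pH 7.5 buffer; luminescence output.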
ELG1 genotox: induces genotoxicity in HEK293T cells with luciferase-tagged ELG1 | HEK293T ELG1-luciferase reporter, luminescence, 16 h | Potency, µM (titrated, usually from 46 µM), inactives show at the top dose activity change, positive = activation, most hits filed as activators | hit rate 1.3% among 330,000 | AID 504466; also: % of control where 0% means no effect; nearly all actives have a fitted effect of over 60% in size
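After overnight (16 hr) compound treatment at 37 °C, ELG1-luciferase HEK293T cells were lysed with ONE-Glo; luminescence quantified 30 min later at room temperature.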
The depositor's hits bear a star; ? = inconclusive; / = not tested or not shown; [ ] = another dose, or the depositor's remark. Calls follow the shape of the dose curve; as a rule, active = well fitted curve in the direction sought with a large enough effect; inconclusive = small, poorly fitted or top-dose-only effect, or another doubt; inactive = no such curve, though single readings can be large; an effect the other way counts as inactive or inconclusive. Potency is read from the fitted curve at half-maximal effect.

SMILES	SMN2 splice enh	NPC1 promoter act	Rab9 promoter act	FLuc counter	ELG1 genotox
CCC(=O)N1CCN(c2ccc(NC(=O)COc3ccccc3[N+](=O)[O-])cc2)CC1	-57%	-8%	-1%	2%	-12%
O=C(NCC(=O)N(Cc1ccccc1)C(C(=O)NC1CCCC1)c1ccncc1)c1ccco1 (stereo not given)	1%	1%	0%	-5%	-1%
Cc1ccc(N2C(=O)c3ccccc3C2C(=O)c2ccc(O)cc2O)cc1 (stereo not given)	?	2%	-1%	-5%	-4%
Cc1ccc(/C=C2/Sc3ccc(C(=O)N4CCN(c5ccccn5)CC4)cc3NC2=O)cc1	/	-5%	-2%	13µM*	-4%
COc1ccc2nc(-n3c(C)ccc3C)sc2c1	2%	6%	2%	-2%[2.3 µM]	14%
COc1ccc(OCc2cc(C(=O)NCc3cccc(C)n3)no2)c(Cl)c1	/	?	?	24µM*	26%
Cc1cc(NC(=O)C23CC4CC(C2)CC(n2cnc([N+](=O)[O-])n2)(C4)C3)no1	-3%	0%	-2%	-3%	-1%
O=C(OCc1csc(-c2ccccc2)n1)c1ccc(O)cc1	21%	17%	?	19µM*	?
CCOc1ccc(-c2nc(-c3ccc(OC)c(OC)c3)no2)cc1OCC	?	-1%	-7%	1%	2%
CC(=O)Cc1nsc(NC(=O)c2ccc(-c3ccc(Cl)cc3Cl)o2)n1	-2%	3%	3%	6.7µM*	-3%
COc1ccc(Nc2nnc(SCC(=O)N3CCCC3)s2)cc1	8%	11%	1%	17µM*	0%
O=C(Nc1nc(-c2nc3ccccc3s2)cs1)c1ccc(S(=O)(=O)N2CCOCC2)cc1	/	3.2µM*	4.5µM*	?	-13%
COc1ccc(NS(=O)(=O)c2ccc3oc(=O)c4[nH]c(=O)c(=O)n(C)c4c3c2)cc1	/	2%	3%	6%	1%[9.26 µM]
Cc1cc2c(c(=O)n1Cc1ccccc1)C1O[C@](CCCCN3C(=O)c4ccccc4C3=O)(Cc3cc(C#N)ccc31)O2	/	1%[1.84 µM]	-4%[1.84 µM]	0%[11.5 µM]	/
CS(=O)(=O)c1ccc2nc(NC(=O)c3ccc(=O)[nH]c3)sc2c1	/	-7%	7%	6.7µM*	6%
CC(C)c1cccc(C(C)C)c1NC(=O)COC(=O)C1=COCCO1	/	-3%	-6%	-2%	-2%
O=C(Cn1cnc2sc(-c3ccccc3)cc2c1=O)N1CCOCC1	24%	6%	-2%	-11%	3%
O=C(CCSc1ccccc1)NCCSCc1ccccc1	6%	3%	-4%	21µM*	1%
O=C(CNC(=O)c1ccc(F)cc1)c1ccc(Cl)cc1	/	4µM*	1.6µM*	9.5µM*	?
CCn1cnc2cc(NC(=O)c3ccc(C)cc3)ccc21	/	2µM*	4µM*	11µM*	?
O=c1/c(=C\c2ccc(F)cc2)sc2n1CCCN=2	?	?	?	13µM*	?
N#Cc1ccc(/C=C\c2nccc3c2[nH]c2ccccc23)cc1	-13%	?	11%	?	6%
Cc1cc([N+](=O)[O-])nn1Cc1ccc(C(=O)N/N=C/c2ccc(N(C)C)cc2)cc1	/	-4%	-6%	9.5µM*	4%
O=C(Nc1nc(-c2ccccc2)ns1)c1ccc(Cl)cc1	/	/	/	-6%	/
O=[N+]([O-])c1ccc(-c2nc3ccc([N+](=O)[O-])cc3[nH]2)cc1	/	1.6µM*	?	2.7µM*	0%
SMILES	SMN2 splice enh	NPC1 promoter act	Rab9 promoter act	FLuc counter	ELG1 genotox
CC(C)(C)c1ccc(C(=O)NCc2ccc(Cl)cc2)cc1	-7%	24%	18%	-3%	-1%
Cc1ccc(C)c(S(=O)(=O)N2CCN(C(=O)C3CC3C)CC2)c1 (stereo not given)	/	0%	-4%	4%	1%
Cc1ccc(SCC(=O)Nc2ccc(-c3nc4ccccc4[nH]3)cc2)cc1	5.6µM*	?	?	-8%	?
COc1ccc(NC(=O)c2ccccc2F)cc1Cl	?	2.2µM*	2.2µM*	9.5µM*	9.2µM*
CN(C)c1ccc(/C=C(\C#N)C(=O)c2ccccc2)cc1	/	-3%	0%	0.43µM*	7%
O=C(O)c1ccc(-c2ccccn2)s1	13%	12%	11%	?	?
CCOc1ccc(/C=C/c2nc3ccccc3n2S(=O)(=O)c2ccc(Br)cc2)cc1	2.8µM*	/	/	0.85µM*	/
